In the supplement of paper PMC10849652:
Of roughly 8,800 targets only a part is listed; those with a hit were picked by preference. About 0.5% of all pairs of compound and target were hits.

What was measured:
Test in all cases: log2 fold change, soluble protein after heating vs DMSO (PISA); higher = thermal stabilisation; K562 lysate, 10 uM; active = over 0.2 and 3.5 SD of the protein, either way, in both replicates (recomputed)
[1] = compound: C1=CC=C(C=C1)[C@H](COC2=CC3=C(C=C2)NC(=O)N3)NC(=O)C4=CC=CN(C4=O)CC5=CC(=C(C=C5)F)F
Procedure, shortened: (§1)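 Pellets of K562 cells were dounce-homogenised in PBS pH 7.4 with 1 mM MgCl2, and the crude extract was held at 1 mg/mL protein for a 30 min treatment with 10 μM compound. Aliquots were heated for 3 min over 48°C-58°C and pooled before NP-40 was added to 0.5% at 4°C. The supernatant from 21,000xg for 90 min was quantified by TMTpro 16plex LC-MS/MS with channel sums equalised. Values are reported from duplicates as log-two fold change in thermal stability relative to solvent controls.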

[2] = compound: CC1=C(SC2=C1C(=N[C@H](C3=NN=C(N32)C)CC(=O)N)C4=CC=C(C=C4)Cl)C
Procedure, shortened: as §1

[3] = compound: CC1=C2C(=CC=C1)N=C(N(C2=O)C3=CC=CC=C3C)CN4C=NC5=C(N=CN=C54)N
Procedure, shortened: as §1

[4] = compound: Cc1sc2c(c1C)C(c1ccc(Cl)cc1)=N[C@@H](CC(=O)OC(C)(C)C)c1nnc(C)n1-2
Procedure, shortened: as §1

[5] = compound: c1ccc([C@@H]2C[C@H]2NC2CCNCC2)cc1
Procedure, shortened: as §1

Measured: log2 fold change

PPP2R5C isoform 2 (UniProt Q13362)
inactive: [1] -0.016 | [2] 0.224 | [3] 0.004 | [4] -0.136 | [5] 0.026

PDCD6IP isoform 2 (UniProt Q8WUM4)
inactive: [1] -0.019 | [2] -0.004 | [3] 0.018 | [4] 0.02 | [5] 0.056

PUS3 (UniProt Q9BZE2)
inactive: [1] -0.006 | [2] -0.089 | [3] -0.073 | [4] 0.082 | [5] 0.135

PRKCD (UniProt Q05655)
Sequence of UniProt Q05655 (Q05655 whole entry, looked up): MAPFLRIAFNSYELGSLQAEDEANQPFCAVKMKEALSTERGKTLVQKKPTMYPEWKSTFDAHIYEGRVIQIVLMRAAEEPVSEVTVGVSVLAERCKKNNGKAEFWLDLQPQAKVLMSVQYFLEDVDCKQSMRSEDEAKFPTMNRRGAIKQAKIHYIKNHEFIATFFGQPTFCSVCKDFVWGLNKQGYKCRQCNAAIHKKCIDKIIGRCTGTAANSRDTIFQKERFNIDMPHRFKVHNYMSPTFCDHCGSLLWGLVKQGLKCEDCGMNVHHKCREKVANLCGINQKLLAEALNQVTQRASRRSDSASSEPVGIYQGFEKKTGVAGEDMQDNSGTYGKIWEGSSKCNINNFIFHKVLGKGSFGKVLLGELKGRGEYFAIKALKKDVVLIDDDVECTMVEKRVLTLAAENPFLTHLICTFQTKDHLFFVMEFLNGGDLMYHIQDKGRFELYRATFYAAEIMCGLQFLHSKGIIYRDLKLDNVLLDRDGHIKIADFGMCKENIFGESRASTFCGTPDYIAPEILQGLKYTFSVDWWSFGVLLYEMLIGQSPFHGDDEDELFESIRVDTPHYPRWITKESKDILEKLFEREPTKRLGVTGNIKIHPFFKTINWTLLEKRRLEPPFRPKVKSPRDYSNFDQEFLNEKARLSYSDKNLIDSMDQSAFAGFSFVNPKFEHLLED
inactive: [1] 0.003 | [2] 0.022 | [3] 0.028 | [4] -0.003 | [5] 0.023

POMP (UniProt Q9Y244)
inactive: [1] 0.077 | [2] -0.053 | [3] 0.045 | [4] -0.036 | [5] 0.061

PKN1 isoform 2 (UniProt Q16512)
inactive: [1] -0.003 | [2] 0.017 | [3] 0.023 | [4] 0.029 | [5] 0.022

PLK1 (UniProt P53350)
inactive: [1] 0.033 | [2] 0.042 | [3] 0.052 | [4] -0.026 | [5] 0.084

POLR2M (UniProt Q6EEV4)
Sequence of UniProt Q6EEV4 (Q6EEV4 whole entry, looked up): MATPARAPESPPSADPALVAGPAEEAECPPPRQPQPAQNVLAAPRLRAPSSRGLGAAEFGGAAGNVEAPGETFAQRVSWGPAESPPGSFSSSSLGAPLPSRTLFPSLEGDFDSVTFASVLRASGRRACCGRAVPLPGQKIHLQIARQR
inactive: [1] 0.01 | [2] 0.042 | [3] -0.084 | [4] 0.132 | [5] 0.012

PEX2 (UniProt P28328)
Sequence of UniProt P28328 (P28328 whole entry, looked up): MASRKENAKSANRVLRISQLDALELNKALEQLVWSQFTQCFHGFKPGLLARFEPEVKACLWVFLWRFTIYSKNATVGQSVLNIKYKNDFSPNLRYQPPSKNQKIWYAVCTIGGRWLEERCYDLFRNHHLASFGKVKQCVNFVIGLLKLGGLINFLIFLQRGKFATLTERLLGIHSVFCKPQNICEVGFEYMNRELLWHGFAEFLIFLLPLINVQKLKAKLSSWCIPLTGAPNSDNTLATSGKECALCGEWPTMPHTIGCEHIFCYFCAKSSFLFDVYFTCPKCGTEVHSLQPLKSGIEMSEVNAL
inactive: [1] -0.243 | [2] 0.053 | [3] -0.048 | [4] 0.116 | [5] -0.365

PPP2R3C (UniProt Q969Q6)
inactive: [1] -0.044 | [2] 0.006 | [3] 0.042 | [4] -0.052 | [5] 0.059

PRKCB isoform 2 (UniProt P05771)
inactive: [1] -0.007 | [2] -0.022 | [3] 0.086 | [4] 0.07 | [5] -0.005

PKP3 isoform 2 (UniProt Q9Y446)
inactive: [1] -0.049 | [2] 0.014 | [3] 0.002 | [4] 0.062 | [5] -0.004

PTGR2 (UniProt Q8N8N7)
inactive: [1] 0.009 | [2] 0.039 | [3] -0.003 | [4] -0.048 | [5] -0.004

PPME1 isoform 4 (UniProt Q9Y570)
Sequence of UniProt Q9Y570 (Q9Y570 whole entry, looked up): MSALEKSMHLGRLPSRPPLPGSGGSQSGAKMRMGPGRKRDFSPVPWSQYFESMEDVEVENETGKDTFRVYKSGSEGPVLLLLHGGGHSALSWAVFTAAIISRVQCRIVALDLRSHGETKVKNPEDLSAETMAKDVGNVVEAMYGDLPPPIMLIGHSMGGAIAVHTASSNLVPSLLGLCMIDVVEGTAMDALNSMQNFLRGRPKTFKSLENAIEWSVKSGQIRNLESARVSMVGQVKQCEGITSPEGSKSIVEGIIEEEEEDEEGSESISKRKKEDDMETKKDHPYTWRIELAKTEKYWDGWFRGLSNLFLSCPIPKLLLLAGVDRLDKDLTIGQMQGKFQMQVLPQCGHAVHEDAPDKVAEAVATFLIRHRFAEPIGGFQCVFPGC
inactive: [1] -0.004 | [2] 0.013 | [3] -0.019 | [4] 0.021 | [5] 0.007

PRKACB isoform 2 (UniProt P22694)
inactive: [1] -0.042 | [2] -0.004 | [3] -0.018 | [4] -0.009 | [5] 0.019

PTK2B (UniProt Q14289)
inactive: [1] -0.056 | [2] -0.012 | [3] -0.036 | [4] -0.009 | [5] -0.034

PRMT7 (UniProt Q9NVM4)
inactive: [1] -0.002 | [2] -0.029 | [3] 0.009 | [4] -0.039 | [5] 0.014

PRRC2A (UniProt P48634)
Sequence of UniProt P48634 (P48634 whole entry, looked up): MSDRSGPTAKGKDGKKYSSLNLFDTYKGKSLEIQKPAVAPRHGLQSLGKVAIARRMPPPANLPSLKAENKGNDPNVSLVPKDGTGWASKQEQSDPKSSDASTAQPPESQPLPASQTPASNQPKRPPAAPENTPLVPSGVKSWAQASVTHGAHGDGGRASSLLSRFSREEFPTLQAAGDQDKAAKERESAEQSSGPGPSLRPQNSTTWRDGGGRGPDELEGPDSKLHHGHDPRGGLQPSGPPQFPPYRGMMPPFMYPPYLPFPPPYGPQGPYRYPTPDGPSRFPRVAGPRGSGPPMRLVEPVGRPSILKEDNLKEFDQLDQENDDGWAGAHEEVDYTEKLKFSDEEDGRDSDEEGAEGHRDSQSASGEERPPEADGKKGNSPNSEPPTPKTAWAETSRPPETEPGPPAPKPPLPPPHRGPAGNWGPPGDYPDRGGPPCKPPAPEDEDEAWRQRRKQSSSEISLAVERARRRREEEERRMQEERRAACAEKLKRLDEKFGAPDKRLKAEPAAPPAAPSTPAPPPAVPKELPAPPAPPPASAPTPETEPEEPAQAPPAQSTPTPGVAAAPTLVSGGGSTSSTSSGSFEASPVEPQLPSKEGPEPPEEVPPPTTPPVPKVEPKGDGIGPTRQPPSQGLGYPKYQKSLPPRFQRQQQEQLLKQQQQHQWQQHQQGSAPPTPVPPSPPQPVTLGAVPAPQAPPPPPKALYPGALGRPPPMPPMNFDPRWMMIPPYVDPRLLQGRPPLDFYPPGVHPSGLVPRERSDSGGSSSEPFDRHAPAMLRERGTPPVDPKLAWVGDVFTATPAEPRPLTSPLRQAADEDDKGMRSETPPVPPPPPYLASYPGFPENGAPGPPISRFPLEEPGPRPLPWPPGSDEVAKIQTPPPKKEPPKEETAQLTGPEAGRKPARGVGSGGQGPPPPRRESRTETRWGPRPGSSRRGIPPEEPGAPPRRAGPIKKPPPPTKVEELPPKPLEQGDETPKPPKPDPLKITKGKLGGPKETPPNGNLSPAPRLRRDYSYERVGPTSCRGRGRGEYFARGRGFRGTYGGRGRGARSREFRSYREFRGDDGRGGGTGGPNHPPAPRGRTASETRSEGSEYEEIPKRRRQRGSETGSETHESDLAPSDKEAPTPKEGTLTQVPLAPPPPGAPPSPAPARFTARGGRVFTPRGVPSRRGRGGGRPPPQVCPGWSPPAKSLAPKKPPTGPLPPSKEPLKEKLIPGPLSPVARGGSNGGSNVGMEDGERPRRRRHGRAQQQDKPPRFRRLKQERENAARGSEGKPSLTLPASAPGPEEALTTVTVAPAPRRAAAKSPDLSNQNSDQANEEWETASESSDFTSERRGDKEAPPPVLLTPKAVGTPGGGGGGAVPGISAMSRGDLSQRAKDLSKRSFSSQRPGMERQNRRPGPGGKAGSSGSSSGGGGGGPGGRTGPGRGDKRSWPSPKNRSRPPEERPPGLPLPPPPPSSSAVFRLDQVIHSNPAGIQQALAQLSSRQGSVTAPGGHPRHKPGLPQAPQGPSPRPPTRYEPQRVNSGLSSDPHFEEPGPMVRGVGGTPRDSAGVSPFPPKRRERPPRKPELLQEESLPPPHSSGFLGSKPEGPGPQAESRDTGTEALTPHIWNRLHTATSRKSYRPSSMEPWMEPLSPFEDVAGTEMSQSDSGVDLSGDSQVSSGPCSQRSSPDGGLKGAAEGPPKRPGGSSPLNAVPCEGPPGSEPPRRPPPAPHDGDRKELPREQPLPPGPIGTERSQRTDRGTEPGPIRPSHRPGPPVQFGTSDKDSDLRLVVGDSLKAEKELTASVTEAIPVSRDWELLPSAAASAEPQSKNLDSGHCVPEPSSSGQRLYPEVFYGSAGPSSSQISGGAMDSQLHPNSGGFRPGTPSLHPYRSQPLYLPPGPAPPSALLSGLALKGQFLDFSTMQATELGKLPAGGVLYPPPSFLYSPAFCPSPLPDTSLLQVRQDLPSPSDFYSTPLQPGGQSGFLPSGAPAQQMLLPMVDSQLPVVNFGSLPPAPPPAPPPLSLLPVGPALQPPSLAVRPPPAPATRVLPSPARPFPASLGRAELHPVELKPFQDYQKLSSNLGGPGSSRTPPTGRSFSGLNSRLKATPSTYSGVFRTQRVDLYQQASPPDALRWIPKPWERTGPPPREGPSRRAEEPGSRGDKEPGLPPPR
inactive: [1] -0.047 | [2] 0.003 | [3] 0.001 | [4] 0.017 | [5] -0.02

PIP4P2 (UniProt Q8N4L2)
Sequence of UniProt Q8N4L2 (Q8N4L2 whole entry, looked up): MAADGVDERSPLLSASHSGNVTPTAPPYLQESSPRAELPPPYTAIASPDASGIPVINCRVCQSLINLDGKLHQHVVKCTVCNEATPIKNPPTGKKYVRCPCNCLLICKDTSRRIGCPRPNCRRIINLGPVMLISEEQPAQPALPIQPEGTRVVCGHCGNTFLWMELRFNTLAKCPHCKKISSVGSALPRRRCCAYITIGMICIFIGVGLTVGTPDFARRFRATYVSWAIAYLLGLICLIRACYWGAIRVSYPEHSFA
inactive: [1] 0.03 | [2] -0.068 | [3] -0.012 | [4] 0.012 | [5] -0.106

PRKCSH isoform 2 (UniProt P14314)
Sequence of UniProt P14314 (P14314 whole entry, looked up): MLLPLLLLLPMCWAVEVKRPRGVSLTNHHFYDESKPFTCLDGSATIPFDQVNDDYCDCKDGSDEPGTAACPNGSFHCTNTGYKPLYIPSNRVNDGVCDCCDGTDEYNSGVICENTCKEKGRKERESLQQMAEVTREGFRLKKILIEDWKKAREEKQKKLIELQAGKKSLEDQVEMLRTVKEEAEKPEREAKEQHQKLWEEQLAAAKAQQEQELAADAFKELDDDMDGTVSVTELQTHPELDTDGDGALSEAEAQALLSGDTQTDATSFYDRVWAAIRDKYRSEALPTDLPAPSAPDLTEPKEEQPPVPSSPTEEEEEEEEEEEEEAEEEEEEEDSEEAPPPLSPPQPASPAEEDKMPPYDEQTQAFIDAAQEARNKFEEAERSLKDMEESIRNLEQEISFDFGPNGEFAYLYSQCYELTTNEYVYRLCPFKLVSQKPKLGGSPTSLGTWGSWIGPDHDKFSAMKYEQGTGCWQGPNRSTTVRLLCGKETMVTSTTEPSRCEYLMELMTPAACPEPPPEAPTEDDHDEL
inactive: [1] 0.084 | [2] -0.09 | [3] -0.067 | [4] -0.128 | [5] -0.33

PTPN2 (UniProt P17706)
inactive: [1] -0.031 | [2] 0.017 | [3] 0.023 | [4] 0.007 | [5] 0.012

PTS (UniProt Q03393)
active: [2] -0.274
inactive: [1] -0.024 | [3] 0.032 | [4] -0.093 | [5] 0.022

PRIM2 (UniProt P49643)
Sequence of UniProt P49643 (P49643 whole entry, looked up): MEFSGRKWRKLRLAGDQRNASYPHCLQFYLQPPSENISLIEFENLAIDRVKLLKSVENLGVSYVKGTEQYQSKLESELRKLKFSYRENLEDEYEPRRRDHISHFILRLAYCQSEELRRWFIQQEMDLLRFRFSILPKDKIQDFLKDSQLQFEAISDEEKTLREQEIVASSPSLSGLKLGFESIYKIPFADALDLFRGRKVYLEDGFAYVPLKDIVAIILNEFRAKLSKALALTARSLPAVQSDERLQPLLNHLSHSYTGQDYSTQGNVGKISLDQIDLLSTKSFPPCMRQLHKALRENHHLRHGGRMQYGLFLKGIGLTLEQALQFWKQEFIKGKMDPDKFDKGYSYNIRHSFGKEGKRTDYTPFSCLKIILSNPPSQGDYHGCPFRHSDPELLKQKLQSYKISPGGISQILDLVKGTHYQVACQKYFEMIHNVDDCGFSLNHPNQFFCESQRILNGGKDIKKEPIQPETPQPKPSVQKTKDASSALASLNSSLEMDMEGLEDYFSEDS
inactive: [1] 0.004 | [2] 0.026 | [3] 0.016 | [4] 0.009 | [5] 0.028

PPIL2 (UniProt Q13356)
inactive: [1] 0.036 | [2] 0.005 | [3] 0.029 | [4] 0.082 | [5] 0.011
